From PubChem BioAssay (NCI) come the findings set out here.

This is part of a sample that, as a whole, favours compounds with a hit. Of some 79,000 tested, about 15% had one in any assay. Values without a mark were called inactive. The source made the active and inactive calls. No stated cut-off is given here; in the data, active means growth inhibition above about 70%; inactive means the rest.

The nature of the first test: NCI Yeast Anticancer Drug Screen. Data for the cln2 rad14 strain (AID 165).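 Further: 0% = growth equal to vehicle treated cultures.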 The conditions noted are these: S. cerevisiae cln2 rad14 strain, at 5.0 µM (retest, dose inferred, filed as 0.5), hits give high values. The procedure, abridged: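 Readout is yeast growth inhibition versus vehicle-treated controls, using a strain with cln2 and rad14 alterations exposed to compound.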
As to `CC(C)(C)[Si](C)(C)OCC1OC(n2cc(I)c(N)nc2=O)C(O[Si](C)(C)C(C)(C)C)C1O[Si](C)(C)C(C)(C)C` (stereo not drawn), the growth inhibition was 1%.

As to `O=C1C(=O)c2cc(Br)cc([N+](=O)[O-])c2-c2ccc(Br)cc21`, the growth inhibition is 21%.

Take `C(=NCCc1ccccc1)c1ccccc1B1OB(c2ccccc2C=NCCc2ccccc2)OB(c2ccccc2C=NCCc2ccccc2)O1`: the growth inhibition is 77% (active).

With `O=[N+]([O-])c1ccc(-c2ccccc2Cl)c([N+](=O)[O-])c1`, the growth inhibition is -8%.

With `CC12CCC(=O)C=C1CCC1C2CCC2(C)C(c3cnc[nH]3)CCC12` (stereo not drawn), the growth inhibition was 52%.

`COc1cccc(C2CC(C)(O)Oc3cc4c(cc32)OCO4)c1` (stereo not drawn): the growth inhibition was 8%.

Turning to `N/C(=N\N=C\c1cc(I)cc(I)c1O)NO`, the growth inhibition was 38%.

On to `Cc1ccc2nn(-c3ccc(O)cc3)nc2c1`, for which the growth inhibition was 6%.

Consider `COC(=O)C1=C(NC(=O)Nc2ccc(Cl)cc2)OC(C)(C)C1c1ccc(Cl)cc1` (stereo not drawn), for which the growth inhibition was 80% (active).

Consider `CCCC/C=C\CCCCCCCCCC1=C(O)C(=O)C=C(OC)C1=O`, for which the growth inhibition was 40%.

For `Cc1nn(C(=O)c2ccccc2O)c2c1C(c1ccco1)SC(N)=N2` (stereo not drawn), the growth inhibition was 10%.

Turning to `CC1=C(CO)C(=O)O[C@@H]([C@@H](C)[C@H]2CC[C@H]3[C@@H]4C[C@@H](O)C5=CC=CC(=O)[C@]5(C)[C@H]4CC[C@]23C)C1`, the growth inhibition was -1%.

In the case of `O=C(CNC(=O)Nc1ccc(NC(=O)NCC(=O)Nc2ccc(C3=NCCN3)cc2)cc1)Nc1ccc(C2=NCCN2)cc1`, the growth inhibition is 5%.

The same test, now with this note: S. cerevisiae cln2 rad14 strain, at 50.0 µM (retest, dose inferred, filed as 5.0), hits give high values.
Turning to `CCCCCCCCCCS(=O)(=O)Nc1ccc(C(=O)NN)cc1`, the growth inhibition is 80% (active).

For the compound `ON(C(=Nc1ccc(Cl)cc1)c1ccccc1)c1ccccc1`, the growth inhibition is 98% (active).

For the compound `Cc1ccc(-c2c(N)[n+]([O-])c3ccccc3[n+]2[O-])cc1`, the growth inhibition is 98% (active).

With `NC(=O)C12OC3CC(CC(C3)O1)O2`, the growth inhibition was 3%.

On to `C=C(C)[P+](C)(c1ccccc1)c1ccccc1`, for which the growth inhibition is -2%.

Turning to `CCC(C)SC1SCC2C(=O)N(C)C3(CC3C)C(=O)OCC(NC(=O)c3nc4ccccc4cc3O)C(=O)NC(C)C(=O)N(C)C1C(=O)N(C)C1(CC1C)C(=O)OCC(NC(=O)c1nc3ccccc3cc1O)C(=O)NC(C)C(=O)N2C` (stereo not drawn), the growth inhibition is 94% (active).

For `COc1ccc2ccc(=O)oc2c1CC=C(C)C`, the growth inhibition is 98% (active).

In the case of `O=c1ccn(C2OC(COC(c3ccccc3)(c3ccccc3)c3ccccc3)C(O)C2O)c(=O)[nH]1` (stereo not drawn), the growth inhibition is 98% (active).

For the compound `O=C1C(=O)C(Cc2ccccc2)(c2ccccc2)C(=O)N1c1ccccc1` (stereo not drawn), the growth inhibition was 22%.

Regarding `CCC(O)C(O)(c1ccccc1)c1nc2ccccc2s1` (stereo not drawn), the growth inhibition is 9%.

Take `c1ccc(-n2ncc3ccc4cccn4c32)cc1`: the growth inhibition is 25%.

`O=C(c1ccc([N+](=O)[O-])cc1)C(Br)C(Br)c1ccnc2ccccc12` (stereo not drawn): the growth inhibition is 69%.

Regarding `[Cl][Sn]1([Cl])[CH2]CC[CH2][Sn]([Cl])([Cl])[CH2]CC[CH2][Sn]([Cl])([Cl])[CH2]CC[CH2][Sn]([Cl])([Cl])[CH2]CC[CH2]1`, the growth inhibition was 47%.

With `Nc1ccc(O)c(=O)cc1`, the growth inhibition is 0%.

On to `CC(C)c1cc(C(=O)[O-])c(O)c(C(C)C)c1.CC(C)c1cc(C(=O)[O-])c(O)c(C(C)C)c1.CC(C)c1cc(C(=O)[O-])c(O)c(C(C)C)c1.CC(C)c1cc(C(=O)[O-])c(O)c(C(C)C)c1.CC(C)c1cc(C(=O)[O-])c(O)c(C(C)C)c1.CC(C)c1cc(C(=O)[O-])c(O)c(C(C)C)c1.[Cu+2].[Mn+2].[Mn+2]`, for which the growth inhibition was 53%.

For `CC1=C(C(=O)Nc2cccc(C(F)(F)F)c2)C(c2ccccc2F)C(C(=O)Nc2cccc(C(F)(F)F)c2)=C(C)N1`, the growth inhibition is 21%.

As to `O=C(c1ccccc1)C(C(=O)c1ccccc1)c1ccc2ccccc2n1`, the growth inhibition was 1%.

As for `NC(=S)N1N=C2c3ccccc3CC[C@H]2[C@@H]1c1cccs1`, the growth inhibition was 42%.

Take `O=CC(O)CN1CCCC1` (stereo not drawn): the growth inhibition is 6%.

As to `CCCCCN(CCCCC)CC(C)(C)C(O)c1ccc(OC)c2ccccc12` (stereo not drawn), the growth inhibition was 27%.

For `CSC(=S)n1nc(-c2cccs2)c(N=Nc2ccccc2)c1C(F)(F)F`, the growth inhibition was 97% (active).

As to `CC(O)C1CCCC[N+]1(C)C` (stereo not drawn), the growth inhibition is -6%.

On to `CCCCCCCCCCCC(=O)N(CCOC(=O)c1ccco1)CCOC(=O)c1ccco1`, for which the growth inhibition is 98% (active).

For the compound `CCOC(=O)NC(=S)Nc1ccsc1`, the growth inhibition was -13%.

Regarding `O=C(O)c1ccc(C(O)(c2ccccc2)c2ccccc2)cc1`, the growth inhibition is 90% (active).
